Source: PubChem BioAssay (National Center for Advancing Translational Sciences (NCATS))
G9a inh – G9a (human) methyltransferase inhibition | Potency, µM (series often up to 102 µM), without a hit: top-dose activity, negative = inhibition, hits mostly inhibitors | hit rate 8.8% among 350,000 | G9a H3K9 monomethylation, AlphaScreen, 2 h | AID 504332; note: potency is the fitted concentration of half-maximal effect; % is set by controls: 0 for no effect and ±100 for the full control effect; nearly all actives have a fitted effect of over 75% in size
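AlphaScreen read-out: biotin-H3K9 peptide (500 nM) methylation by 20 nM enzyme with 20 uM SAM, 2 h at room temperature after 15 min compound preincubation; anti-monomethyl H3K9 antibody plus donor/acceptor beads, 10 min dark.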
JMJD2A Tudor – JMJD2A Tudor domain (human) inhibition; O75164; AlphaScreen JMJD2A-Tudor / H3K4me3 peptide binding; Potency, µM (series often up to 114 µM), for inactives: at the top dose activity change, negative = inhibition, usual class: inhibitors; hit rate 4.4% among 390,000; AID 504339; note: potency is the fitted concentration of half-maximal effect; % is set by controls: 0 for no effect and ±100 for the full control effect; nearly all actives have a fitted effect of over 50% in size
BAZ2B inh – blocks human BAZ2B; AlphaScreen BAZ2B-H3K14Ac peptide displacement; hit rate 4.4% among 360,000; Potency, µM (titrated, usually from 114 µM), inactives show at the top dose activity change, negative = inhibition, usual class: inhibitors; note: potency is the fitted concentration of half-maximal effect; % is set by controls: 0 for no effect and ±100 for the full control effect; nearly all actives have a fitted effect of over 60% in size
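Protein-peptide AlphaScreen: BAZ2B 50 nM, b-H3K14Ac 50 nM, 1x PBS pH 7.4 + 0.01% Tween-20. Preincubation 30 min RT; cpd 30 min RT (top 110 uM); beads 20 min RT, light-protected.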
L3MBTL1 inh – blocks human L3MBTL1; Q9Y468; AlphaScreen L3MBTL1–H3K9me1 peptide binding; Potency, µM (doses to about 57.1 µM), without a hit: at the top dose activity, negative = inhibition, most hits filed as inhibitors; hit rate 0.66% among 230,000; AID 485360; note: potency is the fitted concentration of half-maximal effect; % is set by controls: 0 for no effect and ±100 for the full control effect; nearly all actives have a fitted effect of over 60% in size
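AlphaScreen proximity signal between nickel-chelate acceptor and streptavidin donor beads (final 10 ug/mL) reports binding of 50 nM L3MBTL1 to 75 nM biotin-H3 K9me1 peptide; complex incubated with compounds 30 min at room temperature; cefsulodin titration as control.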
PI5P4Ka inh – blocks human PI5P4K alpha kinase activity | P48426 | PI5P4Kalpha enzyme, ADP-Glo luminescence, 60 min; active compounds read low | max response, % | hit rate 1.2% among 330,000; active = max response of -50% or lower; inconclusive = between -30% and -50%; inactive = -30% or higher; note: value at the top dose of about 77 µM; % is set by controls: 0 for no effect and ±100 for the full control effect
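Human PI5P4Kalpha with substrate in 0.038 M HEPES pH 7.4, 0.28 mM EGTA, 0.1% CHAPS, 5% DMSO; reaction started with 5 microM ATP (final), 60 min at room temperature. ADP formed read by ADP-Glo luminescence.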
HP1b chromo inh – HP1-beta chromodomain-methylated histone interaction inhibition. P83916. AlphaScreen HP1-beta / biotin-H3K9me3 peptide binding. Potency, µM (doses to about 114 µM), for the others: at the highest dose activity change, negative = inhibition, most hits filed as inhibitors. hit rate 0.56% among 390,000; note: potency is the fitted concentration of half-maximal effect; nearly all actives have a fitted effect of over 70% in size
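HP1-beta protein (50 nM final) preincubated 30 min at room temperature with biotinylated H3(1-18)K9me3 peptide (50 nM) in PBS pH 7.4, 0.01% Tween-20, then compound added for 30 min. AlphaScreen streptavidin donor/nickel chelate acceptor beads (10 ug/mL final), 30 min dark, luminescence read.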
The depositor's hits bear a star; ? = inconclusive; . = no result given; [ ] = dose if it differs, or a comment. Compounds with a hit are over-represented: about 11% of the library has one in this group of screens. Unless noted, calls come from the whole dose curve; as a rule, active = well fitted inhibition curve with a large enough effect; inconclusive = small, poorly fitted or top-dose-only effect; inactive = no such curve, though single readings can be large or run the other way.

SMILES	G9a inh	JMJD2A Tudor	BAZ2B inh	L3MBTL1 inh	PI5P4Ka inh	HP1b chromo inh
Cc1ccc(C)c(NC(=O)CSc2nc(-c3ccccc3)c(C#N)c(=O)[nH]2)c1	5%[59 µM]	-4%	7%	.	.	28%
CCN1CCN(c2ccc(S(=O)(=O)N3CCCCC3)cc2NC(=O)c2ccc(F)cc2)CC1	10µM*	?	-6%	-5%	2	19%
O=C(NCCC1CCCCN1S(=O)(=O)c1ccccc1)C(=O)NC1CCCC1 (stereo not given)	-2%[0.501 µM]	-7%	-4%	8%	-1	28%
Cc1cc(C)cc(N2CCn3c2nc2c3c(=O)n(CCCc3ccccc3)c(=O)n2C)c1	-1%[59 µM]	-12%	-14%	.	.	42%
COc1ccc(CNC(=O)CN(C)c2nn3c(=O)cc(C)nc3s2)cc1	2%[59 µM]	-12%	4%	.	.	15%
O=C(CS(=O)(=O)c1cccc2nsnc12)Nc1ccc(F)cc1	11%[59 µM]	-18%	-4%	.	.	8%[57 µM]
Cn1c(NC(=O)c2ccccc2)c(-c2ccccn2)c(=O)c2ccccc21	?	32µM*	8%	.	.	7%
CCN(CC(=O)Nc1ccc(S(=O)(=O)N2CCCC2)cc1)Cc1ccccc1	45µM*	-6%	5%	2%	1	28%
CN(C)c1ccc(NC(=S)c2ccccn2)cc1	8.9µM*	11µM*	2.8µM*	32µM*	-14	13µM*
Cc1cccc(Nc2nc(N)nc(CN3CCN(Cc4ccc5c(c4)OCO5)CC3)n2)c1	3%[59 µM]	50µM*	?	-12%	.	-7%
Cn1c(=S)c2[nH]c(SCCN3CCCC3)nc2n(C)c1=O	-142%[59 µM]	?	?	.	-10	7%
CCCCCn1c(=O)c(C(=O)c2ccccc2)nc2ccccc21	-15%[59 µM]	-21%	-1%[57.1 µM]	-6%	4	-2%
Cc1c(NC(=O)COC(=O)c2c3c(nc4ccccc24)CCCC3)c(=O)n(-c2ccccc2)n1C	24%[59 µM]	-7%	9%	5%	-1	44%
CCOc1ccc(N2Cc3ccccc3C2)cc1	2.5µM*	-22%	.	-15%	-11	15%
CCCN1CCC(NC(=O)CC2C(=O)NCCN2Cc2cccc(OC)c2)CC1 (stereo not given)	19%	-15%	10%	.	-1	26%
CC(Oc1ccc(Br)cc1)C(=O)Nc1ccc(S(=O)(=O)N(C)C2CCN(C)CC2)cc1 (stereo not given)	35µM*	-19%	6%	-8%	6	5%
Oc1ccc(NCc2cccc(OCc3ccc(F)cc3)c2)cc1	.	40µM*	-35%	?	-6	?
COc1ccc(-c2csc(=NCCO)n2-c2ccccc2)cc1	50µM*	?	32µM*	.	1	?
CCOc1cc(CNC(=O)c2cc(-c3ccccc3)n[nH]2)cc(OCC)c1OCC	9%[59 µM]	-14%	-18%	.	.	18%
COc1ccc(-c2cc(C(F)(F)F)nc(SCC(=O)N3CCCCC3)n2)cc1OC	-2%[59 µM]	7%	11%	.	.	46%
CN(CC(=O)Nc1c(Cl)cccc1Cl)C(=O)Cc1ccc2c(c1)CCC2	3.5µM*	-6%	5%	7%	-20	?
Clc1ccc(Cn2ccc3ccccc32)cn1	17%[2.33 µM]	-6%[57.1 µM]	5%	.	1	28%[57 µM]
Cc1cccc(OCC(=O)N(Cc2ccc(N(C)C)cc2)Cc2ccco2)c1C	14µM*	22µM*	10µM*	.	.	?
COc1ccccc1N1CCN(c2c(CN3CCCC3)c(=O)oc3ccccc23)CC1	-21%[59 µM]	-15%	-19%	.	.	-18%
O=C1CCCc2c1nc(-c1ccccc1F)n2O	?	-3%	-21%	0%	7	64%
SMILES	G9a inh	JMJD2A Tudor	BAZ2B inh	L3MBTL1 inh	PI5P4Ka inh	HP1b chromo inh
Cc1ccc(-n2c(-c3cc(-c4ccco4)[nH]n3)n[nH]c2=S)c(Br)c1	5.6µM*	-23%	?	.	-12	-3%
CC(=O)Nc1nc2n(n1)C(c1ccc(F)cc1)C=C(c1ccc(Cl)cc1)N2 (stereo not given)	?	-6%	?	.	.	63%
COc1cc2c(cc1OC)-c1cc(Nc3ccc(C(=O)O)cc3)nc(=O)n1CC2	?	?	71µM*	.	-22	?
C=CCOc1ccc(CN(C)CC(O)COc2ccc(CCC(C)=O)cc2)cc1 (stereo not given)	10µM*	1µM*	-26%	.	-8	?
COc1ccc(CCNC(=S)NC(=O)c2ccccc2)cc1C	56µM*	-28%	?	-18%	9	12%
Cc1cc(=O)n2nc(N3CCCC(C(=O)NCc4ccco4)C3)sc2n1 (stereo not given)	1%[12.7 µM]	-7%	0%	.	4	17%
COc1cc(Br)c(C(=O)c2nccc3cc(OC)c(OC)cc23)cc1OC	-19%	45µM*	?	.	-7	2%
COc1cc(/C=C2/C(=N)N3C(=NC2=O)SN=C3S(C)(=O)=O)ccc1OS(=O)(=O)c1ccc(C)cc1	?	56µM*	?	.	-79*	-17%
Cc1ccc(C)c(NC(=O)CCC(=O)NNC(=S)Nc2ccccc2)c1	50µM*	0%	-14%	-6%	0	54%
C/C(=N\NC(=O)C(=O)Nc1cccc(C(F)(F)F)c1)c1ccc(Cl)s1	-2%[59 µM]	-12%	-7%	-2%	0	28%
Cc1cccc(-n2cc(-c3ccccc3)c3c(=O)[nH]cnc32)c1	?	79µM*	45µM*	-10%	1	?
CC1CCN(S(=O)(=O)c2ccc3c(c2)N(CC(=O)N2CCN(c4ccccc4)CC2)C(=O)CO3)CC1	-33%[59 µM]	-8%	-11%	.	.	29%
CN(C(=O)CSc1nc2ncccc2o1)c1ccc(F)cc1	-4%[59 µM]	-4%	-4%	.	.	46%
CCOC(=O)C1=C(C)N(c2ccc(OCC)cc2)C(=O)/C1=C\c1ccco1	?	22µM*	8.9µM*	.	-4	45µM*
Cc1ccc(CNC(=O)Cn2c(=O)n(Cc3ccccc3)c(=O)c3c2c2cc(C)ccc2n3C)cc1	-5%[59 µM]	6%	-6%	.	.	29%
O=C(Nc1ccc(S(=O)(=O)Nc2cnc3ccccc3n2)cc1)c1ccc(Br)o1	45µM*	-18%	0%	-3%	.	16%
O=[S+]([O-])(c1ccc2nsnc2c1)N1CCN([S+](=O)([O-])c2c(F)cccc2F)CC1	.	-12%	.	.	.	.
COc1ccccc1CNC(=O)CCS(=O)(=O)c1cccs1	45µM*	-15%	15%	4%	-2	29%
COc1ccc(N2CCN(Cc3cc(=O)oc4ccc(C)cc34)CC2)cc1	-22%	-27%	-3%	.	.	-4%
Cc1sc(C2C(C#N)=C(N)N(c3ccc(Cl)cc3)C3=C2C(=O)CCC3)cc1CN1CCOCC1 (stereo not given)	11%[59 µM]	-19%	?	.	.	7%
CCCN1CNc2c(c(=O)[nH]c(=S)n2CCc2ccsc2)C1	.	-7%	.	.	.	31%
